This note sets out measurements from a collection of fitness landscapes (doi:10.1016/j.celrep.2020.107928).

In all, about 81,000 sequences were measured (“one-hybrid fitness for binding NBS DNA”: median about -0.1, highest 2% from about 0.36 on). This excerpt belongs to a sample that is enriched for the highest values. Some results are limits rather than exact numbers.

First the molecules themselves.
B1: Caulobacter ParB omega fusion; a variant is named by its letters at X, in order, B8GW30 (parent)
chain: MESVVVGEPGMSEGRRGLGRGLSALLGEVDAAPAQAPGEQLGGSREAPIEILQRNPDQPRRTFREEDLEDLSNSIREKGVLQPILVRPSPDTAGEYQIVAGERAWRAAQRAGLKTVPIMVRELDDLAVLEIGIIENVQRADLNVLEEALSYKVLMEKFERTQENIAQTIGKSXSHVANXMRLLXLPDEVQSYLVSGELTAXHARAIAAAADPVALAKQIIEGGLSVRETEALARKAPNLSAGKSKGGRPPRVKDTDTQALESDLSSVLGLDVSIDHRGSTGTLTITYATLEQLDDLCNRLTRGI

The variants in the experiment derive from B1. Nature of the experiment: one-hybrid fitness for binding NBS DNA (the Noc-binding site; scaled: cognate 1, non-cognate 0); higher = stronger binding. To be noted: with NBS DNA site. In short, it runs like this:
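On M9-minus-histidine containing 0.1 mM IPTG and 5 mM 3-AT, E. coli USO cells with a HIS3 reporter, site 19 bp from the promoter, grew 48 hours at 37°C to select Caulobacter ParB libraries randomised at four specificity codons. Plasmids from before and after were Illumina-sequenced, with three replicate libraries pooled and variants under 10 reads left out. Fitness is the log change in variant-to-wild-type read ratio, rescaled against cognate and non-cognate.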
Take RVGR: the “one-hybrid fitness for binding NBS DNA” value worked out at 0.491. As for RVGP, the figure is at most 0.2; as for AKNC, at most 0.2.

Consider RDQV, for which the “one-hybrid fitness for binding NBS DNA” value is at most 0.2.

Consider QMHW, for which the “one-hybrid fitness for binding NBS DNA” value was at most 0.2. Turning to MIEP, the “one-hybrid fitness for binding NBS DNA” value was at most 0.2.

With EVLS, the “one-hybrid fitness for binding NBS DNA” value is at most 0.2. Turning to MMLC, the “one-hybrid fitness for binding NBS DNA” value is at most 0.2. Regarding CVFT, the “one-hybrid fitness for binding NBS DNA” value was at most 0.2. HSNA: the “one-hybrid fitness for binding NBS DNA” value was at most 0.2. For QYYH the value was at most 0.2; for QYRH, 0.541; for QYRD, at most 0.2. Regarding QYIS, the “one-hybrid fitness for binding NBS DNA” value was 0.202. For QYYS the value was 0.312; for QYRS, 0.644. For QYRN the value was 0.38; for QYDH, at most 0.2. For QYRP the value was 0.216; for GEPE, at most 0.2.

In the case of HWPK, the “one-hybrid fitness for binding NBS DNA” value is at most 0.2. Turning to GQSC, the “one-hybrid fitness for binding NBS DNA” value was at most 0.2.

For the variant RFKM, the “one-hybrid fitness for binding NBS DNA” value is at most 0.2. As for AIRM, the figure is at most 0.2. As for RLKD, the figure is at most 0.2; as for RHKN, 0.205; as for RLKN, at most 0.2. As for RCKS, the figure is 0.612; as for RCKD, at most 0.2; as for RHKP, at most 0.2. RLKS: the “one-hybrid fitness for binding NBS DNA” value was 0.554. For RFKN the value was at most 0.2. For RPKS the value was at most 0.2. As for RFKH, the figure is at most 0.2.

RFKS: the “one-hybrid fitness for binding NBS DNA” value was found to be 0.444. On to RHKS, for which the “one-hybrid fitness for binding NBS DNA” value was 0.57. For TSAW the value was at most 0.2. For RVSW, the “one-hybrid fitness for binding NBS DNA” value is at most 0.2. As for DRFC, the figure is at most 0.2.

SYSC: the “one-hybrid fitness for binding NBS DNA” value is at most 0.2. For PYQW the value was at most 0.2.

Take SPAY: the “one-hybrid fitness for binding NBS DNA” value was at most 0.2. As for KNRG, the figure is at most 0.2; as for RAKS, 0.571. Take RSKD: the “one-hybrid fitness for binding NBS DNA” value was at most 0.2. As for RSKS, the figure is 0.567; as for RIKP, at most 0.2. With RIKS, the “one-hybrid fitness for binding NBS DNA” value turned out to be 0.499. For RAVS the value was 0.239. As for RAKH, the figure is 0.36; as for RSVS, 0.285. For RIVS the value was at most 0.2. As to HGYR, the “one-hybrid fitness for binding NBS DNA” value was at most 0.2. As for STVP, the figure is at most 0.2; as for PRHI, at most 0.2; as for VTRH, at most 0.2. As for QTNL, the figure is 0.214; as for RLAD, at most 0.2. For RLAT the value was 0.423; for RSAT, 0.414. Take RMAT: the “one-hybrid fitness for binding NBS DNA” value turned out to be 0.426. As for RIAD, the figure is at most 0.2; as for RIAT, 0.376; as for RMAP, at most 0.2.

RDAT: the “one-hybrid fitness for binding NBS DNA” value was at most 0.2. As for RMFT, the figure is 0.261; as for RIFT, at most 0.2; as for RLFT, 0.238. For RSAN the value was at most 0.2. As for LYNV, the figure is at most 0.2; as for GATD, at most 0.2; as for PPMS, at most 0.2.

For the variant HKTC, the “one-hybrid fitness for binding NBS DNA” value was at most 0.2.

MLVG: the “one-hybrid fitness for binding NBS DNA” value was at most 0.2. For YTRD the value was at most 0.2; for RCAV, at most 0.2. In the case of RAAP, the “one-hybrid fitness for binding NBS DNA” value is at most 0.2.

Consider RAFT, for which the “one-hybrid fitness for binding NBS DNA” value is 0.242. For RHAH the value was at most 0.2. For RHFT the value was 0.245.

For RFAT, the “one-hybrid fitness for binding NBS DNA” value is at most 0.2. As for RHAT, the figure is 0.432.

Turning to RPAT, the “one-hybrid fitness for binding NBS DNA” value was at most 0.2. On to RCAT, for which the “one-hybrid fitness for binding NBS DNA” value worked out at 0.515. For RAAT the value was 0.364; for TFCI, at most 0.2; for NDTY, at most 0.2. For AWHV the value was at most 0.2. As for HGAR, the figure is at most 0.2. Regarding EIKR, the “one-hybrid fitness for binding NBS DNA” value was at most 0.2. For WKER the value was at most 0.2; for RSQR, 0.44. For RSQP the value was at most 0.2; for RCQR, 0.512. On to RFQR, for which the “one-hybrid fitness for binding NBS DNA” value worked out at 0.282.

On to RDQR, for which the “one-hybrid fitness for binding NBS DNA” value is at most 0.2. For the variant RPQR, the “one-hybrid fitness for binding NBS DNA” value was at most 0.2. Take FPQS: the “one-hybrid fitness for binding NBS DNA” value is at most 0.2.

For RQSN, the “one-hybrid fitness for binding NBS DNA” value was at most 0.2. On to RQVT, for which the “one-hybrid fitness for binding NBS DNA” value was determined as 0.216.

As for RQHT, the “one-hybrid fitness for binding NBS DNA” value was determined as 0.417. In the case of RQSS, the “one-hybrid fitness for binding NBS DNA” value came to 0.446. As for RQKT, the figure is 0.63; as for RQKQ, 0.244; as for RQNS, 0.48. As for RQDS, the figure is at most 0.2; as for RQHK, at most 0.2.

Turning to RQHF, the “one-hybrid fitness for binding NBS DNA” value was at most 0.2. As for RQNH, the figure is 0.34.

On to RQSP, for which the “one-hybrid fitness for binding NBS DNA” value is at most 0.2. As for SYHE, the figure is at most 0.2; as for SRKD, at most 0.2. As for HWGA, the figure is at most 0.2.

On to RMER, for which the “one-hybrid fitness for binding NBS DNA” value was found to be 0.227.

For EGHG, the “one-hybrid fitness for binding NBS DNA” value is at most 0.2. For DQTE the value was at most 0.2; for MCRV, at most 0.2.

In the case of RQNP, the “one-hybrid fitness for binding NBS DNA” value was at most 0.2.

In the case of RQAD, the “one-hybrid fitness for binding NBS DNA” value was at most 0.2. As for RQDT, the figure is 0.268. For RQAT the value was 0.385. Take RQNT: the “one-hybrid fitness for binding NBS DNA” value worked out at 0.53. For RQGT the value was 0.351. As for RQSG, the figure is at most 0.2. Turning to RQST, the “one-hybrid fitness for binding NBS DNA” value stood at 0.474. For RQCP the value was at most 0.2; for RQCH, at most 0.2; for RQFT, 0.204. As for RQCT, the figure is 0.382; as for SAEQ, at most 0.2; as for SIIG, at most 0.2. For HRTH the value was at most 0.2; for VQPC, at most 0.2. For RQAH, the “one-hybrid fitness for binding NBS DNA” value is at most 0.2. For the variant RQYT, the “one-hybrid fitness for binding NBS DNA” value was 0.353.

Turning to RQRT, the “one-hybrid fitness for binding NBS DNA” value amounted to 0.615.

For the variant RQAS, the “one-hybrid fitness for binding NBS DNA” value is 0.38. For RQFS the value was 0.206; for RQPT, at most 0.2; for PKKW, at most 0.2. As for TRLN, the “one-hybrid fitness for binding NBS DNA” value was at most 0.2. As for IGRT, the “one-hybrid fitness for binding NBS DNA” value was at most 0.2. As for QQKV, the figure is 0.533. For QQRV the value was 0.493; for QQFV, at most 0.2. For QQVV the value was at most 0.2; for QQYV, at most 0.2; for QQDV, at most 0.2.

Consider VRMV, for which the “one-hybrid fitness for binding NBS DNA” value is at most 0.2. As for RRFA, the figure is 0.569; as for RRAA, 0.664. For RCFA the value was at most 0.2; for RPAA, at most 0.2.

Take RCAA: the “one-hybrid fitness for binding NBS DNA” value was found to be 0.234.

As to RSFA, the “one-hybrid fitness for binding NBS DNA” value is at most 0.2.
